Test results: PubChem BioAssay (EPA / NIEHS)
Active and inactive are the calls of the source. Rule for the calls: active = hit-call score of the fitted dose curve at least 0.9, where 1 is the maximum; inactive = score below 0.9.

Assays:
[1] = read-out: Human Leukocyte Antigen - DR isotype (HLADR), HLA-DRA (gene 3122); assay: BSK_CASM3C_HLADR: BioMAP Diversity Plus: CASM3C Assay for Human Leukocyte Antigen - DR isotype (HLADR) Biomarker Activity (AID 2283043); conditions: primary human coronary artery smooth muscle cells; actives raise or lower the signal;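 note: cell-surface HLA-DR protein level quantified by ELISA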
[2] = read-out: Macrophage colony-stimulating factor (MCSF), CSF1 (gene 1435); assay: BSK_CASM3C_MCSF: BioMAP Diversity Plus: CASM3C Assay for Macrophage colony-stimulating factor (MCSF) Biomarker Activity (AID 2283044); conditions: primary human coronary artery smooth muscle cells; actives raise or lower the signal;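 note: M-CSF protein amount quantified by ELISA after 24 h exposure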
[3] = read-out: Low-density lipoprotein receptor (LDLR), LDLR (gene 3949); assay: BSK_CASM3C_LDLR: BioMAP Diversity Plus: CASM3C Assay for Low-density lipoprotein receptor (LDLR) Biomarker Activity (AID 2283045); conditions: primary human coronary artery smooth muscle cells; actives raise or lower the signal;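 note: LDLR protein level on the cell surface quantified by ELISA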
[4] = read-out: Monocyte Chemoattractant Protein-1 (MCP1), CCL2 (gene 6347); assay: BSK_CASM3C_MCP1: BioMAP Diversity Plus: CASM3C Assay for Monocyte Chemoattractant Protein-1 (MCP1) Biomarker Activity (AID 2283046); conditions: primary human coronary artery smooth muscle cells; actives raise or lower the signal;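 note: MCP-1 level quantified by ELISA 24 h after dosing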
[5] = BSK_CASM3C_Proliferation: Cell Proliferation Assessment in the BioMAP Diversity Plus: CASM3C Assay (AID 2283047); conditions: primary human coronary artery smooth muscle cells;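 note: sulforhodamine B total protein stain as relative cell number at 560 nm; sub-confluent cells exposed 48 h before staining; fitted both ways against DMSO so gain or loss of cell number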
[6] = read-out: Monokine induced gamma interferon (MIG), CXCL9 (gene 4283); assay: BSK_CASM3C_MIG: BioMAP Diversity Plus: CASM3C Assay for Monokine induced gamma interferon (MIG) Biomarker Activity (AID 2283048); conditions: primary human coronary artery smooth muscle cells; actives raise or lower the signal;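 note: MIG protein level measured by ELISA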
[7] = read-out: serum amyloid A (SAA), SAA1 (gene 6288); assay: BSK_CASM3C_SAA: BioMAP Diversity Plus: CASM3C Assay for serum amyloid A (SAA) Biomarker Activity (AID 2283049); conditions: primary human coronary artery smooth muscle cells; actives raise or lower the signal;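 note: SAA protein level quantified by ELISA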
[8] = BSK_CASM3C_SRB: Viability Assessment in the BioMAP Diversity Plus: CASM3C Assay (AID 2283050); conditions: primary human coronary artery smooth muscle cells;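 note: total protein by SRB staining as cytotoxicity measure in parallel cultures; cells exposed to compound for 24 h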
[9] = read-out: Thrombomodulin, THBD (gene 7056); assay: BSK_CASM3C_Thrombomodulin: BioMAP Diversity Plus: CASM3C Assay for Thrombomodulin Biomarker Activity (AID 2283051); conditions: primary human coronary artery smooth muscle cells; actives raise or lower the signal;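 note: thrombomodulin protein level measured by ELISA 24 h after dosing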
[10] = read-out: Tissue Factor, F3 (gene 2152); assay: BSK_CASM3C_TissueFactor: BioMAP Diversity Plus: CASM3C Assay for Tissue Factor Biomarker Activity (AID 2283052); conditions: primary human coronary artery smooth muscle cells; actives raise or lower the signal;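 note: cell surface tissue factor protein level read by ELISA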
[11] = read-out: Interferon-gamma inducible Protein 10 (IP10), CXCL10 (gene 3627); assay: BSK_hDFCGF_IP10: BioMAP Diversity Plus: hDFCGF Assay for Interferon-gamma inducible Protein 10 (IP10) Biomarker Activity (AID 2283053); conditions: primary human foreskin fibroblasts; actives raise or lower the signal
How it was run: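 Cells: human dermal foreskin fibroblasts. Exposure: 24 h post-dosing. Detection: IP-10 ELISA, with values expressed against DMSO controls and fitted in both directions.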

[12] = read-out: Urokinase-type plasminogen activator receptor (uPAR), PLAUR (gene 5329); assay: BSK_CASM3C_uPAR: BioMAP Diversity Plus: CASM3C Assay for Urokinase-type plasminogen activator receptor (uPAR) Biomarker Activity (AID 2283054); conditions: primary human coronary artery smooth muscle cells; actives raise or lower the signal;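 note: cell-surface uPAR protein level quantified by ELISA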
[13] = read-out: Vascular cell adhesion molecule 1 (VCAM1), VCAM1 (gene 7412); assay: BSK_CASM3C_VCAM1: BioMAP Diversity Plus: CASM3C Assay for Vascular cell adhesion molecule 1 (VCAM1) Biomarker Activity (AID 2283055); conditions: primary human coronary artery smooth muscle cells; actives raise or lower the signal;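 note: VCAM-1 protein level quantified by ELISA on the cells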
[14] = read-out: Collagen III, COL3A1 (gene 1281); assay: BSK_hDFCGF_CollagenIII: BioMAP Diversity Plus: hDFCGF Assay for Collagen III Biomarker Activity (AID 2283056); conditions: primary human foreskin fibroblasts; actives raise or lower the signal
How it was run: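 ELISA read-out of collagen III from human skin fibroblast cultures sampled 24 h post-dosing. Values were derived by bidirectional fitting relative to the DMSO vehicle control.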

[15] = read-out: Epidermal growth factor receptor (EGFR), EGFR (gene 1956); assay: BSK_hDFCGF_EGFR: BioMAP Diversity Plus: hDFCGF Assay for Epidermal growth factor receptor (EGFR) Biomarker Activity (AID 2283057); conditions: primary human foreskin fibroblasts; actives raise or lower the signal
How it was run: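 Dosing human primary skin fibroblasts, then measuring surface EGFR by ELISA at 24 h, gives the endpoint; gains and losses relative to DMSO were fitted in both directions.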

[16] = read-out: Interleukin-8 (IL8), CXCL8 (gene 3576); assay: BSK_hDFCGF_IL8: BioMAP Diversity Plus: hDFCGF Assay for Interleukin-8 (IL8) Biomarker Activity (AID 2283058); conditions: primary human foreskin fibroblasts; actives raise or lower the signal
How it was run: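 Cells used are human skin primary fibroblasts. Chemical is added, cultures run 24 h, then IL-8 is quantified by ELISA, and gain or loss versus DMSO control is fitted in both directions.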

[17] = BSK_hDFCGF_Proliferation: Cell Proliferation Assessment in the BioMAP Diversity Plus: hDFCGF Assay (AID 2283059); conditions: primary human foreskin fibroblasts;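 note: curves fitted for both rise and fall of signal versus DMSO baseline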
How it was run: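 Primary human foreskin fibroblasts, sub-confluent; […]; 10% TCA fix, 0.1% SRB stain, A560 total protein. Gain/loss fitted bidirectionally vs DMSO control.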

[18] = read-out: Macrophage colony-stimulating factor (MCSF), CSF1 (gene 1435); assay: BSK_hDFCGF_MCSF: BioMAP Diversity Plus: hDFCGF Assay for Macrophage colony-stimulating factor (MCSF) Biomarker Activity (AID 2283060); conditions: primary human foreskin fibroblasts; actives raise or lower the signal
How it was run: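 Primary human foreskin fibroblasts dosed with chemical; 24 h later, M-CSF quantified by ELISA; curves fitted in both directions vs DMSO negative control.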

[19] = BSK_hDFCGF_SRB: Viability Assessment in the BioMAP Diversity Plus: hDFCGF Assay (AID 2283061); conditions: primary human foreskin fibroblasts;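 note: cells exposed to compound for 24 h before the read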
How it was run: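 Readout is SRB absorbance at 560 nm, reflecting total protein in parallel cultures of human foreskin fibroblasts harvested 24 h after chemical dosing. Activity was fitted bidirectionally relative to DMSO.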

[20] = read-out: TIMP metallopeptidase inhibitor 1 (TIMP1), TIMP1 (gene 7076); assay: BSK_hDFCGF_TIMP1: BioMAP Diversity Plus: hDFCGF Assay for TIMP metallopeptidase inhibitor 1 (TIMP1) Biomarker Activity (AID 2283062); conditions: primary human foreskin fibroblasts; actives raise or lower the signal
How it was run: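 Human skin fibroblasts (primary), hDFCGF system; compound exposure 24 h; TIMP-1 by ELISA; bidirectional fit vs DMSO negative control; overt cytotoxicity by SRB in parallel wells.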

Measured: AC50

Cc1c(C)c2c(c(C)c1O)CCC(C)(COc1ccc(CC3SC(=O)NC3=O)cc1)O2 (stereo not drawn)
active: [5] 6.88 µM | [9] 5.08 µM | [11] 9.98 µM | [14] 12 µM | [15] 8.04 µM | [16] 27.8 µM | [17] 6.8 µM | [18] 11.7 µM | [19] 19.2 µM
not listed: [20]
inactive: all other assays above

O=C(O)CN(CC(=O)O)CC(=O)O
inactive: all assays above

CC(C)c1cccc(C(C)C)c1NC(=O)NS(=O)(=O)c1cc(C(C)(C)O)co1
inactive: all assays above

CCc1nc(N)nc(N)c1-c1ccc(Cl)cc1
not listed: [18]
inactive: all other assays above

O=C(Oc1ccccc1)c1cccc(C(=O)Oc2ccccc2)c1
not listed: [18]
inactive: all other assays above

CCCCc1nc2cccnc2n1Cc1ccc(-c2ccccc2-c2nnn[nH]2)cc1
active: [11] 32 µM | [17] 18.7 µM
inactive: all other assays above

CCCC(=O)O
inactive: all assays above

CC(C)NCC(O)c1ccc(O)c(O)c1 (stereo not drawn)
active: [17] 26.4 µM
not listed: [18]
inactive: all other assays above

CCCCCCCC(=O)OC
not listed: [18]
inactive: all other assays above

O=C(O)c1cccnc1
inactive: all assays above

O=C1CCCCC1
active: [9] 0.194 µM
not listed: [18]
inactive: all other assays above

O=C(NS(=O)(=O)/C=C/c1cccs1)c1ccc(F)cc1Br
active: [5] 5.22 µM | [10] 0.061 µM | [11] 30.9 µM | [17] 6.17 µM
inactive: all other assays above

CCCCCCC(CCCCCCCCCCC(=O)OCC(COC(C)=O)OC(C)=O)OC(C)=O (stereo not drawn)
active: [14] 2.73 µM | [17] 3.11 µM
not listed: [18]
inactive: all other assays above

CC(N)=O
inactive: all assays above

CO[C@@H]1COCC[C@@H]1N[C@@H]1CC[C@@](C(=O)N2CCc3ncc(C(F)(F)F)cc3C2)(C(C)C)C1
inactive: all assays above

CCc1cc(C2=C(C(=O)O)N(c3ccccc3C(F)(F)F)S(=O)(=O)c3ccccc32)cc2c1OCO2
active: [1] 9.8 µM | [2] 19.8 µM | [3] 7.18 µM | [14] 32.5 µM | [17] 15.5 µM
inactive: all other assays above

O=Cc1ccccc1C=O
inactive: all assays above

CCCCC(CC)CO (stereo not drawn)
not listed: [18]
inactive: all other assays above

CN(C)C(=O)NC1(c2ccccc2)CCN(CC[C@@]2(c3ccc(F)c(F)c3)CN(C(=O)c3ccccc3)CCO2)CC1
active: [17] 14.2 µM
inactive: all other assays above

CC(C)COC(=O)CCCCC(=O)OCC(C)C
not listed: [18]
inactive: all other assays above

CCCCCCCCCCCCCCOS(=O)(=O)O
active: [11] 8.52 µM | [14] 7.78 µM | [15] 12.2 µM | [16] 12.4 µM | [17] 5.36 µM | [18] 9.53 µM | [19] 10.1 µM | [20] 9.76 µM
inactive: all other assays above

NC=O
active: [17] 19.2 µM
not listed: [18]
inactive: all other assays above

CCCC[C@H]1CN(CC2CCOCC2)C(=O)OC12CCN(C1(C)CCN(C(=O)c3c(C)ncnc3C)CC1)CC2
not listed: [18]
inactive: all other assays above

CC1(C)C(=O)NC(=O)N1CO
not listed: [18]
inactive: all other assays above

COc1ccc(C(=O)Nc2nc3ccccc3c(NCc3ccccc3)c2C#N)cc1
active: [3] 9.66 µM | [14] 2.8 µM | [17] 5.53 µM
inactive: all other assays above

CCCCCCC(C=O)=Cc1ccccc1
active: [5] 30.9 µM | [11] 32.6 µM | [14] 30.1 µM | [17] 28.9 µM | [19] 31.5 µM
inactive: all other assays above

CC1=C(C)S(=O)(=O)CCS1(=O)=O
inactive: all assays above
